The record followed here is PubChem BioAssay (NCI).

SMILES strings stand for the structures. About 79,000 compounds went through this panel and 15% of them were active in at least one assay; those are over-represented in the sample as a whole. Values without a mark were called inactive. The source made the active and inactive calls. No stated cut-off is given here; in the data, active means growth inhibition above about 70%; inactive means the rest.

Test [1] is described as follows: NCI Yeast Anticancer Drug Screen. Data for the rad50 strain (AID 155).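 Further: 0% = growth of vehicle-only cultures of the same strain.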 The note with it: S. cerevisiae rad50 strain growth inhibition, hits give high values. In a few lines: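 Yeast carrying a defined DNA repair defect were exposed to test compounds, and growth was compared with vehicle-treated controls to give percent inhibition.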
The nature of test [2]: NCI Yeast Anticancer Drug Screen. Data for the mec2-1 strain (AID 157). The note with it: S. cerevisiae mec2-1 strain, hits give high values. In a few lines:
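Cells of the genetically defined mec2-1 yeast strain are incubated with test compound. Inhibition of growth is calculated against vehicle-treated controls.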

Test [3] in a line: NCI Yeast Anticancer Drug Screen. Data for the sgs1 mgt1 strain (AID 161).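 Further: 0% = growth of cultures given vehicle only.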 The note with it: S. cerevisiae sgs1 mgt1 strain, hits give high values. In short, it runs like this: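 Test agents were incubated with a DNA-repair-mutant yeast strain. Growth was then read and compared against vehicle-treated controls.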
A short description of test [4]: NCI Yeast Anticancer Drug Screen. Data for the cln2 rad14 strain (AID 165).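 Further: 0% = growth equal to vehicle treated cultures.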 The note with it: S. cerevisiae cln2 rad14 strain, hits give high values. In a few lines:
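The screen exposed genetically defined yeast (cln2 rad14) to test compounds and scored growth inhibition relative to vehicle-treated controls.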

The nature of test [5]: NCI Yeast Anticancer Drug Screen. Data for the bub3 strain (AID 167). The note with it: S. cerevisiae bub3 mutant strain, hits give high values. In short, it runs like this:
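Compounds were applied to a genetically altered yeast strain carrying a cell-cycle control defect. Growth inhibition was scored against vehicle-treated controls.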

The nature of test [6]: NCI Yeast Anticancer Drug Screen. Data for the mlh1 rad18 strain (AID 175). The note with it: S. cerevisiae mlh1 rad18 strain growth inhibition, hits give high values. In short, it runs like this: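 Compound-treated yeast growth, normalised to vehicle controls. Strain bears defined DNA repair mutations.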
Setting [7] is: at 5.0 µM (retest, dose inferred, filed as 0.5).
Setting [8] is: at 50.0 µM (retest, dose inferred, filed as 5.0).

Consider `C#CCN(N=O)C(=O)NCCCC(NC(C)=O)C(=O)NCc1ccccc1` (stereo not given), for which the growth inhibition in test [1] (setting [7]) is -4%; in test [1] (setting [8]) it was 19%; in test [1] (at 50.0 µM), 78.9% (active); in test [2] (setting [7]), -26%; in test [2] (setting [8]), -10%; in test [2] (at 50.0 µM), -5.35%. Moreover, the growth inhibition in test [3] (setting [7]) was 3%; in test [3] (setting [8]), 36%; in test [3] (at 50.0 µM), 43.6%; in test [4] (setting [7]), -8%; in test [4] (setting [8]) it was 12%; in test [4] (at 50.0 µM), 27.1%. Moreover, the growth inhibition was 6% in test [5] (setting [7]); 26% in test [5] (setting [8]); -13.6% in test [5] (at 50.0 µM); -2% in test [6] (setting [7]); 42% in test [6] (setting [8]); 25.8% in test [6] (at 50.0 µM).

On to `O=c1c(O)cc2c(O)oc3c(=O)c(O)c(O)c4c(O)oc1c2c43`, for which the growth inhibition in test [1] (setting [7]) is 58%; in test [1] (setting [8]), 96% (active); in test [1] (at 50.0 µM), 88.4% (active); in test [2] (setting [7]), 23%; in test [2] (setting [8]) it was 93% (active); in test [2] (at 50.0 µM), 57.2%. The growth inhibition is 41% in test [3] (setting [7]); 90% (active) in test [3] (setting [8]); 67.2% in test [3] (at 50.0 µM); 12% in test [4] (setting [7]); 90% (active) in test [4] (setting [8]); 50.3% in test [4] (at 50.0 µM). In addition, the growth inhibition in test [5] (setting [7]) was 25%; in test [5] (setting [8]) it was 90% (active); in test [5] (at 50.0 µM), 85% (active); in test [6] (setting [7]), 41%; in test [6] (setting [8]), 96% (active); in test [6] (at 50.0 µM), 66.2%.

Regarding `COc1ccccc1/C=N/Nc1nnc(N/N=C/c2ccccc2OC)c2ccccc12`, the growth inhibition is -1% in test [1] (setting [7]); 56% in test [1] (setting [8]); 74.6% (active) in test [1] (at 50.0 µM); 13% in test [2] (setting [7]); 73% (active) in test [2] (setting [8]); 95.8% (active) in test [2] (at 50.0 µM). The growth inhibition is 10% in test [3] (setting [7]); 89% (active) in test [3] (setting [8]); 58% in test [3] (at 50.0 µM); -8% in test [4] (setting [7]); 82% (active) in test [4] (setting [8]); 97.3% (active) in test [4] (at 50.0 µM). Besides, the growth inhibition in test [5] (setting [7]) was -5%; in test [5] (setting [8]) it was 94% (active); in test [5] (at 50.0 µM) it was 96.2% (active); in test [6] (setting [7]) it was -5%; in test [6] (setting [8]), 99% (active); in test [6] (at 50.0 µM), 93.4% (active).

With `CCN(CC)CCC(=O)c1ccc2c3c(n(C)c2c1)CCCC3`, the growth inhibition in test [1] (setting [7]) was 0%; in test [1] (setting [8]) it was 9%; in test [1] (at 50.0 µM), 95.8% (active); in test [2] (setting [7]), 0%; in test [2] (setting [8]) it was 9%; in test [2] (at 50.0 µM) it was 25.2%. In addition, the growth inhibition in test [3] (setting [7]) was -4%; in test [3] (setting [8]), 26%; in test [3] (at 50.0 µM), 83.8% (active); in test [4] (setting [7]), -5%; in test [4] (setting [8]), 22%; in test [4] (at 50.0 µM), 5.85%. Moreover, the growth inhibition is -5% in test [5] (setting [7]); 42% in test [5] (setting [8]); 96.3% (active) in test [5] (at 50.0 µM); 3% in test [6] (setting [7]); 21% in test [6] (setting [8]); 78.7% (active) in test [6] (at 50.0 µM).

Regarding `Cc1ccc(S(=O)(=O)NNC(C[N+](=O)[O-])c2ccccc2)cc1` (stereo not given), the growth inhibition in test [1] (setting [7]) is 69%; in test [1] (setting [8]), 99% (active); in test [1] (at 50.0 µM) it was 96.9% (active); in test [2] (setting [7]) it was 5%; in test [2] (setting [8]), 100% (active); in test [2] (at 50.0 µM), 44.4%. Also, the growth inhibition is 23% in test [3] (setting [7]); 99% (active) in test [3] (setting [8]); 96.2% (active) in test [3] (at 50.0 µM); 8% in test [4] (setting [7]); 74% (active) in test [4] (setting [8]); 70.7% (active) in test [4] (at 50.0 µM). Also, the growth inhibition in test [5] (setting [7]) was 17%; in test [5] (setting [8]), 99% (active); in test [5] (at 50.0 µM) it was 92.7% (active); in test [6] (setting [7]), 36%; in test [6] (setting [8]), 99% (active); in test [6] (at 50.0 µM) it was 96% (active).

On to `O=C(O)c1ccccc1-c1c2cc(I)c(=O)c(I)c-2oc2c(I)c(O)c(I)cc12`, for which the growth inhibition in test [1] (setting [7]) is 20%; in test [1] (setting [8]) it was 98% (active); in test [1] (at 50.0 µM) it was 98.9% (active); in test [2] (setting [7]) it was 15%; in test [2] (setting [8]), 99% (active); in test [2] (at 50.0 µM) it was 99.5% (active). Also, the growth inhibition in test [3] (setting [7]) was 12%; in test [3] (setting [8]), 97% (active); in test [3] (at 50.0 µM), 99.2% (active); in test [4] (setting [7]), 5%; in test [4] (setting [8]), 98% (active); in test [4] (at 50.0 µM), 99% (active). The growth inhibition in test [5] (setting [7]) was 2%; in test [5] (setting [8]) it was 98% (active); in test [5] (at 50.0 µM), 98.9% (active); in test [6] (setting [7]), 34%; in test [6] (setting [8]), 99% (active); in test [6] (at 50.0 µM) it was 98.8% (active).

In the case of `Cc1nc(C)c(C(=O)NNC(=O)C[N+](C)(C)C)cc1C(=O)NNC(=O)C[N+](C)(C)C`, the growth inhibition in test [1] (setting [7]) was 66%; in test [1] (setting [8]) it was 8%; in test [1] (at 50.0 µM), -23.2%; in test [2] (setting [7]), 18%; in test [2] (setting [8]), 7%; in test [2] (at 50.0 µM), -8.4%. The growth inhibition in test [3] (setting [7]) is -36%; in test [3] (setting [8]), -29%; in test [3] (at 50.0 µM) it was 5.8%; in test [4] (setting [7]), -2%; in test [4] (setting [8]), -4%; in test [4] (at 50.0 µM), 7.2%. Besides, the growth inhibition in test [5] (setting [7]) is -20%; in test [5] (setting [8]), 8%; in test [5] (at 50.0 µM), -15.2%; in test [6] (setting [7]) it was 17%; in test [6] (setting [8]) it was 14%; in test [6] (at 50.0 µM) it was -25.4%.

On to `Cc1cc(=O)[nH]c(NN2C(Cl)C(=O)C2c2ccc(O)cc2)n1` (stereo not given), for which the growth inhibition in test [1] (setting [7]) was -14%; in test [1] (setting [8]) it was 81% (active); in test [1] (at 50.0 µM) it was 82.2% (active); in test [2] (setting [7]), -9%; in test [2] (setting [8]), 82% (active); in test [2] (at 50.0 µM), 67.2%. Further, the growth inhibition was -5% in test [3] (setting [7]); 68% in test [3] (setting [8]); 79.5% (active) in test [3] (at 50.0 µM); 14% in test [4] (setting [7]); 63% in test [4] (setting [8]); 53.6% in test [4] (at 50.0 µM). For the same molecule, the growth inhibition in test [5] (setting [7]) is 7%; in test [5] (setting [8]) it was 94% (active); in test [5] (at 50.0 µM) it was 78.3% (active); in test [6] (setting [7]) it was 7%; in test [6] (setting [8]) it was 92% (active); in test [6] (at 50.0 µM) it was 71.3% (active).

With `O=C(O)CCC(=O)NCCNC(=O)CC(=O)O`, the growth inhibition in test [1] (setting [7]) was -152%; in test [1] (setting [8]), -162%; in test [1] (at 50.0 µM), 10.7%; in test [2] (setting [7]) it was -52%; in test [2] (setting [8]) it was -51%; in test [2] (at 50.0 µM), -14.8%. Besides, the growth inhibition in test [3] (setting [7]) was -57%; in test [3] (setting [8]), -63%; in test [3] (at 50.0 µM) it was 43%; in test [4] (setting [7]) it was -52%; in test [4] (setting [8]), -48%; in test [4] (at 50.0 µM) it was 36.3%. Moreover, the growth inhibition is -68% in test [5] (setting [7]); -79% in test [5] (setting [8]); -1.55% in test [5] (at 50.0 µM); -116% in test [6] (setting [7]); -107% in test [6] (setting [8]); 9% in test [6] (at 50.0 µM).

Consider `Clc1ccc2nc(Cl)c(Cl)nc2c1`, for which the growth inhibition in test [1] (setting [7]) is -143%; in test [1] (setting [8]) it was 42%; in test [1] (at 50.0 µM) it was 81.3% (active); in test [2] (setting [7]) it was -43%; in test [2] (setting [8]), 27%; in test [2] (at 50.0 µM), 45.3%. Moreover, the growth inhibition is -56% in test [3] (setting [7]); 76% (active) in test [3] (setting [8]); 88.9% (active) in test [3] (at 50.0 µM); -54% in test [4] (setting [7]); 51% in test [4] (setting [8]); 59.5% in test [4] (at 50.0 µM). Further, the growth inhibition in test [5] (setting [7]) was -71%; in test [5] (setting [8]), 44%; in test [5] (at 50.0 µM) it was 65.2%; in test [6] (setting [7]), -137%; in test [6] (setting [8]), 62%; in test [6] (at 50.0 µM), 69.6%.
